This is an account of results in PubChem BioAssay.

One may read the inhibition as the change of the read-out against control, counted positive when it falls.

This experiment can be described thus: inhibitors of PAF-induced NFkB signaling in CF airway cells, dose response, cell-based, uHTS hits, panel, cytotoxicity readout (AID 624344). The note with it: CF bronchial epithelial cells, PAF-induced NFkB reporter inhibition, with PAF, run 1; at 79 µM (top of the series) unless noted.
Consider `O=C1C(=Cc2ccccc2[N+](=O)[O-])Cc2ccccc21`, for which the inhibition came to 68.5%.
For the compound `COc1ccc(S(=O)(=O)N2c3cc(C)ccc3OCC2C(C)(C)C)cc1` (stereo not drawn), the inhibition was determined as 103%.
`CN(c1ncnc(N)c1[N+](=O)[O-])C1CCS(=O)(=O)C1` (stereo not drawn): the inhibition was found to be 96.8%.
`CS(=O)(=O)c1ccc2nc(NC(=O)Nc3cccc(Cl)c3)sc2c1`: the inhibition was 79.3%.
As to `CC1=C(C(=O)OCc2ccc3c(c2)OCO3)C(c2ccc(O)c([N+](=O)[O-])c2)NC(=O)N1` (stereo not drawn), the inhibition stood at 94.5%.
For `COc1cccc(N2CCN(c3c(C#N)c(C(F)(F)F)nn3C)CC2)c1`, the inhibition is 111%.
On to `COc1cccc2c(SCC(=O)N/N=C/c3ccccc3)cc(C)nc12`, for which the inhibition was found to be 104%.
Consider `O=C(Nc1ccccc1)c1cc2ccccc2c(=O)s1`, for which the inhibition is 50.8%.
For the compound `O=[N+]([O-])c1cccc(NC(=S)Nc2nc(-c3ccccc3Cl)cs2)c1`, the inhibition is 108%.
As for `CCCCNc1c(-c2cccc(-c3ccc(OC)cc3)c2)nc2ccc(C)cn12`, the inhibition stood at 98.7%.
Take `N#CC(C#N)=C1SC(=Nc2ccccc2)C(=Nc2ccccc2)N1c1ccccc1`: the inhibition is 98.5%.
Take `O=S(=O)(Nc1ccc(Cl)cc1NS(=O)(=O)c1ccccc1)c1ccccc1`: the inhibition is 114%.
As to `Clc1ccc(-c2csc3ncnc(N4CCc5ccccc5C4)c23)cc1`, the inhibition is 103%.
The same measure for `C=CC(=O)Nc1cccc(Oc2ncnc3[nH]cc(-c4cnc5ccccc5c4)c23)c1`: 102%.
Take `O=C(Nc1ccc2ccccc2c1)c1ccccc1O`: the inhibition amounted to 102%.
Turning to `CCOc1ccccc1NC(=S)Nc1ccc2cn[nH]c2c1`, the inhibition was determined as 104%.
In the case of `COc1ccc(-c2cnc(N)nc2-c2ccc(OC)cc2O)cc1`, the inhibition came out at 112%.
`C=C1C(=O)C2=CC1CCC(=O)C1(C)CCC(OC(C)=O)C(C)(C)C1CC2O` (stereo not drawn): the inhibition is 94.6%.
